# T1: USP38, Q8NB14
# T1 chain: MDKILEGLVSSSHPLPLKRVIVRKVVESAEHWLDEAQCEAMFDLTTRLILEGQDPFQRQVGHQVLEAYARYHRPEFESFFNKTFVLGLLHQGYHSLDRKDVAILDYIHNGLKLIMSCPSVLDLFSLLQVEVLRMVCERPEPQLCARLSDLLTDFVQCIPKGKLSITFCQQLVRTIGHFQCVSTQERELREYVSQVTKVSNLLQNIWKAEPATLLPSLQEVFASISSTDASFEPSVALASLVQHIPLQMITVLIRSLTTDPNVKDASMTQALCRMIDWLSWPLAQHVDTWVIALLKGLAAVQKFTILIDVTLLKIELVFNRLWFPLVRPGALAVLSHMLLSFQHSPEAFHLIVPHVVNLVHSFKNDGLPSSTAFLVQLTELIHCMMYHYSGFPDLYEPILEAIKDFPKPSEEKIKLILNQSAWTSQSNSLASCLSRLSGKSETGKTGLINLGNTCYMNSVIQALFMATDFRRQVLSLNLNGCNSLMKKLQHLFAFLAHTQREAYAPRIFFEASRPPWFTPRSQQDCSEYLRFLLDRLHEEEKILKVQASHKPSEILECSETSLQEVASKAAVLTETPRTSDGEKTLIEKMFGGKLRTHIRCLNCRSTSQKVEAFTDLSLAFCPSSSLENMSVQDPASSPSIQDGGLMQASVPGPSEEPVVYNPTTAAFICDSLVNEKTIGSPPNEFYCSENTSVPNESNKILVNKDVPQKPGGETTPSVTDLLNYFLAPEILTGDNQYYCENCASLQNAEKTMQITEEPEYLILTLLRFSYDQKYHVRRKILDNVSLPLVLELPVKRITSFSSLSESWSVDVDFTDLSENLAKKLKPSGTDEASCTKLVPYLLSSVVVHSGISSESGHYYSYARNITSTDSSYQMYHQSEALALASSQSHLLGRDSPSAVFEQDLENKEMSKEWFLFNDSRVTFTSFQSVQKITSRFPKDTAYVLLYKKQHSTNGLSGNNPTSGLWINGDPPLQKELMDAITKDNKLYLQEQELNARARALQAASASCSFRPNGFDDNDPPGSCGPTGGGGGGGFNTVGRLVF
# Legend:
# UCHL1, P09936 = assay: median log2 fold change of GCK-ALFA target abundance (FLAG IP / Myc IP barcode read proportion) (log2 ratio); each designed protein is fused to an ALFA-tag nanobody in HEK293 cells to bring the named protein to FLAG-tagged glucokinase (GCK); Myc marks an untargeted standard; higher = target protein stabilised (more abundant); conditions: target protein: 3xFLAG-MCP-GCK-ALFA reporter; HEK293 landing pad (RPLP)
# Summary of the method: (§1)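 An ALFA-nanobody-fused binder library was recombined into HEK293 landing-pad cells and induced with 2 μg mL^−1 doxycycline. Cells were transfected with a plasmid expressing a FLAG-tagged target and a Myc-tagged standard. After 48 h, lysates underwent anti-FLAG and anti-Myc immunoprecipitation, and circular RNA barcodes were reverse transcribed, amplified and sequenced. Target abundance is the per-binder median log2 ratio of FLAG to Myc barcode read proportions. Barcodes needed ≥10^−7 proportion in both replicates, binders ≥3 barcodes per replicate, and a 10^−6 pseudocount was added; the two replicates were pooled.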
# USP38, Q8NB14 = molecular target: T1, USP38, Q8NB14; assay: as above; conditions: target protein: 3xFLAG-MCP-GCK-ALFA reporter; HEK293 landing pad (RPLP)
# Summary of the method: as §1
# Sequence of UCHL1, P09936 (P09936 whole entry, looked up, the tested form may be a part): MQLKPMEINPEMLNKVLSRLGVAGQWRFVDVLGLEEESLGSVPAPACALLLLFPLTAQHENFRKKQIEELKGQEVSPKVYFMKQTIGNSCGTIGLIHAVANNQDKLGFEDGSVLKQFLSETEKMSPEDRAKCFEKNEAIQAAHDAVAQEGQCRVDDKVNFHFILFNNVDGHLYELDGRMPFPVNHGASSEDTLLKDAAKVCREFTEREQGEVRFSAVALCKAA
Binder,"median log2 fold change (UCHL1, P09936)","median log2 fold change (USP38, Q8NB14)"
uchl1_89_7594 (protein) EEERLAAARAYLRRVLAETRARVEAILARLGRPDPALVAAAEAIFEAAELAIEEPERAEEYVARAEEAARQLVELAPPEYRADFRMALGRLINRLRGYAA,0.173,–
usp_38_diff_out_13_133_51 (protein) AAKEEALAAAQARFDALLADAQAAIDAAEAALAAGDLDAAWAAVGRAAGLLREAREHRTRELRDDPAAYAAAQARLDAVEKRLNAVIDRVAAAERARFLA,–,0.142
uchl1_89_7590 (protein) EEAKAKAARARLERVLAATEAALRRLLARLGAPDPALVAALDALLAAARAALADPATAAAHLAAAEAAARRLVELAPPEVRASVRLATGRLVNALRGYVA,-0.00562,–
uchl1_89_7593 (protein) EEARLAAARAKLREVLARTRAAVEAILARLGEPRPELVALLDAIFEAAEKAIADPAKAEEYVEKAEAAAREFVELAPEEFRSDFRMALGRLINRLLGYAA,0.0394,–
uchl1_89_7595 (protein) AAERAAAARARLRRVLAATRAELDRLVARMGERDPELLAALEAFFAAAEAALADPSTAAAALAAAEAAAKRAVELAPERYRASFRLALGRLLNALRGYVA,-0.1,–
uchl1_89_7596 (protein) EEERRAAARARLRRVLAATRAKLEELIARMGERDPELLAELEAFFAAAEAALEDPETAEAALAAAEEHAVRAVELAPEEYRASFRLALGRLLNALLGYVA,-0.537,–
uchl1_89_7592 (protein) DAARLAAARARLRRVLERTRARVEAIIARLGRPDPAMVAAAEAVFAAAERAIADPARAAEWVARAEAAARELVALAPPEYRSDFRMALGRLVNALLGYAA,-0.157,–
usp_38_diff_out_10_51_2 (protein) SVEEAREEIEELLEEVEEVFKTGSLDEQLRAGLNALNRLREIALEYPEVEEEVIEAMVRIVELAKPNPELYEDMKFAARFKAATVNDEVAERVRERIDAL,–,0.0864
usp_38_diff_out_13_133_50 (protein) SMEEEEKKEALKKFEELIKEAREAIEKAKKALEEGDLDKAWEYLGKAAGLLMEARELRTRELRDDPELYKEAKKKLEEVEKELNEVIDKVVEAEEKAFLA,–,0.322
uchl1_89_7588 (protein) EEERRRAARERLERVLAATRARLEALLARLGEPDPALVAALEALFAAARRALEDPATAAEALAAAEAAARRLVELAPPEVRASVRLAVGRLVNRLRGYVA,-0.164,–
uchl1_89_7591 (protein) EAERLERARAHLREVLARTRERVEAIIARLGEPDPALVAARERVFAAAERAIADPARAAEYVAEAEAAARELVALAPPEFRSDFRMALGRLINRLLGYAA,0.0711,–
uchl1_89_7589 (protein) AAAREAAARARLEAVLAKTRAELERLLARLGAPDPEMVAALEALFDAARRALADPETAEAALAETEAAARRLVELAPEEVRASVRLAVGRLVIALEGYRA,0.16,–
usp_38_diff_out_10_51_1 (protein) SVEEAKKRIEELMKEVEEVFKTGSDGEILRKSLNALNELTEIAKEYPEVKEEVIEAMVRIVELTKPNPELYEDMTFAARFKAATVSDEVAEKVREKIAAL,–,0.235
usp_38_diff_out_11_94_49 (protein) DEEIETNLFLMRYQFSQIVDLALTIDRETAAKVLRLANEAMEILKSGGPLEEVNKKLEEIKKVFNEAAAKSKENTEKLTAEANALLEKAKEYAEKAIKLR,–,0.33
usp_38_diff_out_10_51_3 (protein) SREEEAERLLEEMEELVEKIKTSDLKTATAYFYQLINLTARLEALDPSYAERALELLKEAAKELLEKGGDKEDIIFALRFKAAATGSKVLEKAAEYVEKL,–,0.18
usp_38_diff_out_13_133_52 (protein) AEEEEELKRRKEEFDKLIAEARKAIKDAKAALAAGDLDAAWAAAGKAAGLLMKAREHRTEKLRDDPELYEEAKKKLDEVEKELNEVIDAIVAAERERFLA,–,0.302
